Results published in PubChem BioAssay (EPA / NIEHS).
Where a structure was tested more than once in an assay, its records may differ in their call. The source made the active and inactive calls. The calls were made as follows: active = hit-call score of the fitted dose curve at least 0.9, where 1 is the maximum; inactive = score below 0.9.

biological target: Retinoic acid receptor alpha (Homo sapiens) (UniProt P10276); test: ATG_DR5_RAR_CIS: Attagene CIS-FACTORIAL HepG2 Assay for human Retinoic Acid Receptor Alpha (RARE), DR5 submotif (AID 2282934); details: HepG2 Attagene cis-factorial RARE DR5 reporter, mRNA; actives raise or lower the signal;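 as to AC50: reporter responds to endogenous RAR alpha beta and gamma in HepG2 not RARA alone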
Description: ATG_CIS is a cell-based, multiplexed-readout assay that uses HepG2, a human liver cell line, with measurements taken at 24 hours after chemical dosing in a 24-well plate.ATG_DR5_RAR_CIS is one of 52 assay component(s) measured or calculated from the ATG_CIS assay. It is designed to make measurements of mRNA induction, a form of inducible reporter, as detected with fluorescence intensity signals by Reverse transcription polymerase chain reaction (RT-PCR) and Capillary electrophoresis technology.Data from the assay component ATG_DR5_RAR_CIS was analyzed into 1 assay endpoint. This assay endpoint, ATG_DR5_CIS, was analyzed with bidirectional fitting relative to DMSO as the negative control and baseline of activity. Using a type of inducible reporter, measures of mRNA for gain or loss-of-signal activity can be used to understand the reporter gene at the transcription factor-level as they relate to the gene RARA and RARB and RARG. Furthermore, this assay endpoint can be referred to as a primary readout, because this assay has produced multiple assay endpoints where this one serves a reporter gene function. To generalize the intended target to other relatable targets, this assay endpoint is annotated to the nuclear receptor intended target family, where the subfamily is non-steroidal.
Human liver HepG2 cells are transiently transfected with multiple reporter transcription units (MRTUs) in 6-well plates using FuGene 6 reagent (Roche; 3 ml FuGene/1 mg DNA). The MRTU constructs are regulated by a cis-regulating element (promoter). […] A major difference between the CIS and TRANS system is that in CIS activities of endogenous TFs are measured, whereas the TRANS assay evaluates changes in activities of exogenous, chimeric NR-Gal4 proteins. […] At the end of 24 hour incubation, total RNA was isolated using TriZol reagent (Invitrogen). The isolated RNA is then reverse-transcribed using oligo(dT) primer and Mo-MLV reverse transcriptase (Invitrogen) with DNAse I (Ambion) treatment for 30 min. The one-tenth of the produced cDNA was amplified by PCR using Taq DNA polymerase (Invitrogen) and two reporter sequence-specific primers. The PCR products were fluorescently labeled by primer extension with 6-arboxyfluorescein (6-FAM) 5'-labeled reporter sequence-specific primer (2 min at 95 C, 20 s at 68 C and 10 min at 72 C) and these products were digested with 5U of HpaI (New England Biolabs) for 2h at 37 C. The fragments were purified using Qiaquick PCR columns (Qiagen), analyzed on an ABI 3130xL genetic analyzer (Applied Biosystems) with peak positions identified by using a set of X-rhodamine (ROX)-labeled MapMarker1000 molecular weight standards (BioVentures). The raw capillary electrophoresis data was processed using Attagraph software (Attagene).

Chain of Retinoic acid receptor alpha (Homo sapiens) (P10276 whole entry, looked up): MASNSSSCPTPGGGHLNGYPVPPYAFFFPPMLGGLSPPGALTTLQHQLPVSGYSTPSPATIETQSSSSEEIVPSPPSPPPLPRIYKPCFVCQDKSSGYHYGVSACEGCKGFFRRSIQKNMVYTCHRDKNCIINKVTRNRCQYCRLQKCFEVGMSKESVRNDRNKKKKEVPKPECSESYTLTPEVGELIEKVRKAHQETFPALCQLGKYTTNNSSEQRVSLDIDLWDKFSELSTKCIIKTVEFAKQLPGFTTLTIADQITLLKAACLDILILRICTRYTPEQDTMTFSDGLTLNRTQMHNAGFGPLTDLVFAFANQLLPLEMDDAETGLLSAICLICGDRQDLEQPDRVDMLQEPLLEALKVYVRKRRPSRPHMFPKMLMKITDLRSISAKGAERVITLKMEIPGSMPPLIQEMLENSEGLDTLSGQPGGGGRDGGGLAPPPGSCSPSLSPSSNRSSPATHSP

| Compound | outcome | AC50 |
| --- | --- | --- |
| CCC[CH2][Sn]([Cl])([Cl])[CH2]CCC | inactive |  |
| CCC[CH2][Sn]([CH2]CCC)([CH2]CCC)[CH2]CCC |  | 0.283 µM (active) |
| CC(=Cc1ccccc1)[N+](=O)[O-] | inactive |  |
| c1ccc2c(c1)Oc1ccccc1O2 | inactive |  |
| OC(Cc1ccccc1Cl)(Cn1[nH]cnc1=S)C1(Cl)CC1 (stereo not given) | inactive |  |
| O=[N+]([O-])c1ccccc1O | inactive | 27.3 µM (active) |
| CCCCCCCCCCCCBr | inactive |  |
| CNC(=O)O/N=C/C(C)(C)S(C)(=O)=O | inactive |  |
| Cc1ccc(OP(=O)(Oc2ccc(C)cc2C)Oc2ccc(C)cc2C)c(C)c1 | inactive |  |
| CC(=O)C(F)(F)C(F)(F)F | inactive |  |
| Nc1nc(N)nc(Cl)n1 | inactive |  |
| CC[N+](CC)(CC)CC | inactive |  |
| c1ccc2sc(SNC3CCCCC3)nc2c1 | inactive |  |
| Cc1cc(Cl)ccc1N | inactive |  |
| c1csc(-c2ccc(-c3cccs3)s2)c1 | inactive |  |
| BrCC(Br)c1ccccc1 (stereo not given) | inactive |  |
| CC(C)N(C(=O)CCl)c1ccccc1 |  | 59.1 µM (active) |
| C#CCOC(=O)/C=C(C)/C=C/CC(C)CCCC(C)C (stereo not given) | inactive |  |
| Nc1ccc(N)cc1 | inactive | 37.5 µM (active) |

| Compound | outcome | AC50 |
| --- | --- | --- |
| CC(c1ccccc1)(c1ccc(O)cc1)c1ccc(O)cc1 | inactive |  |
| Cc1cccc(C)c1NC(=O)CN1CCCC1=O | inactive |  |
| O=C(O)COc1cc(Cl)c(Cl)cc1Cl | inactive |  |
| O=CCCl | inactive |  |
| N#Cc1ccc(Cl)cc1 | inactive |  |
| FC(F)OCC(F)(F)C(F)(F)F | inactive |  |
| O=[N+]([O-])c1c2ccccc2cc2ccccc12 | inactive |  |
| Nc1ncn[nH]1 | inactive |  |
| CCOC(=O)CCN(SN(C)C(=O)Oc1cccc2c1OC(C)(C)C2)C(C)C | inactive |  |
| NC(=O)c1ccc(N)nc1 | inactive |  |
| CCOc1cc(C=O)ccc1O | inactive |  |
| CN(N=O)C(N)=O | inactive |  |
| CCOCn1c(-c2ccc(Cl)cc2)c(C#N)c(Br)c1C(F)(F)F |  | 0.518 µM (active) |
| Nc1nc(=S)[nH][nH]1 | inactive |  |
| Clc1cnc(Oc2ccc(Oc3ncc(Cl)cc3Cl)cc2)c(Cl)c1 | inactive |  |
| COc1ccc([N+](=O)[O-])cc1O | inactive |  |
| CCOP(=O)(OCC)SCCSCC | inactive |  |
| CCCSP(=S)(OCC)Oc1ccc(SC)cc1 (stereo not given) | inactive |  |
| Cl[C@H]1OCCO[C@@H]1Cl | inactive |  |
